Test results as given in the supplement of paper PMC10849652.
Targets with a hit are over-represented here; the source holds about 8,800 in all. About 0.5% of all pairs of compound and target were hits.

Key:
Experiment in all cases: log2 fold change, soluble protein after heating vs DMSO (PISA); higher = thermal stabilisation; K562 lysate, 10 uM; active = over 0.2 and 3.5 SD of the protein, either way, in both replicates (recomputed)
[1] = compound: C1=CC=C(C=C1)[C@H](COC2=CC3=C(C=C2)NC(=O)N3)NC(=O)C4=CC=CN(C4=O)CC5=CC(=C(C=C5)F)F
Outline: (§1)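 Following dounce homogenisation of K562 pellets in PBS pH 7.4 with 1 mM MgCl2, crude extract at 1 mg/mL protein was incubated for 30 min with 10 μM compound. Aliquots were then heated for 3 min over 48°C-58°C and pooled, NP-40 was added to 0.5% at 4°C, and soluble protein was recovered as the supernatant at 21,000xg for 90 min. Channel-sum-equalised TMTpro 16plex LC-MS/MS quantified this protein. Each value, from duplicates, is a log-two fold change in thermal stability relative to solvent controls.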

[2] = compound: CC1=C(SC2=C1C(=N[C@H](C3=NN=C(N32)C)CC(=O)N)C4=CC=C(C=C4)Cl)C
Outline: as §1

[3] = compound: CC1=C2C(=CC=C1)N=C(N(C2=O)C3=CC=CC=C3C)CN4C=NC5=C(N=CN=C54)N
Outline: as §1

[4] = compound: Cc1sc2c(c1C)C(c1ccc(Cl)cc1)=N[C@@H](CC(=O)OC(C)(C)C)c1nnc(C)n1-2
Outline: as §1

[5] = compound: c1ccc([C@@H]2C[C@H]2NC2CCNCC2)cc1
Outline: as §1

Sequence of UniProt Q9Y613 (Q9Y613 whole entry, looked up): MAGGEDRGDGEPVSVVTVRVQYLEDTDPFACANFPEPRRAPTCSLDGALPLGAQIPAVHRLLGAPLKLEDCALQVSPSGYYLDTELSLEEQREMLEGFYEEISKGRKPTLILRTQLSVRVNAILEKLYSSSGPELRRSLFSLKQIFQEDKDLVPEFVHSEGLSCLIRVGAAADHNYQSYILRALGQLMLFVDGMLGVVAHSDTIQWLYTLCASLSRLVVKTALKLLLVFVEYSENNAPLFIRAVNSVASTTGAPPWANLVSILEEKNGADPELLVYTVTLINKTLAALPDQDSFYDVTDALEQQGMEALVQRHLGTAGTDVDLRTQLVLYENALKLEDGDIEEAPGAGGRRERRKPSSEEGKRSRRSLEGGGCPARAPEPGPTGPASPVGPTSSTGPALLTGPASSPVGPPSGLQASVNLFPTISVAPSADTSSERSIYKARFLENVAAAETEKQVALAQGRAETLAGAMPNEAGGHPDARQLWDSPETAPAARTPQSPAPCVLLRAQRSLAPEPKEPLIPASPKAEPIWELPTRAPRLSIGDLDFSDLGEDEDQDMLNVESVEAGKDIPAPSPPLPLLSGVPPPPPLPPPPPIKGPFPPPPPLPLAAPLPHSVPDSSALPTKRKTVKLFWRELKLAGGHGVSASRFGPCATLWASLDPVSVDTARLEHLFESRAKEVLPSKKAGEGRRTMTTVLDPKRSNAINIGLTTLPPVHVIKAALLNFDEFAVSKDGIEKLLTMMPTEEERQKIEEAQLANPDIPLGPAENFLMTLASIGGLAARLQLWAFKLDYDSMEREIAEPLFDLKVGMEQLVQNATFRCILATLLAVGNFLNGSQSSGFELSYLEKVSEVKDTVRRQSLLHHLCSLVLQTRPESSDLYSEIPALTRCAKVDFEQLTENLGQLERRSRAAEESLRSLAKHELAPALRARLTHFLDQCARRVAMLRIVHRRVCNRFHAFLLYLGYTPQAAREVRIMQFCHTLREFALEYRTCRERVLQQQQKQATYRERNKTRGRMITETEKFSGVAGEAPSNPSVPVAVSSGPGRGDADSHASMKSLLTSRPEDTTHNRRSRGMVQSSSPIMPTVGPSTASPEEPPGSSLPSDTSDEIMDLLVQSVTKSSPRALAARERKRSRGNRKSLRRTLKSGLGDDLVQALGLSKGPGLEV
Sequence of UniProt P37268 (P37268 whole entry, looked up): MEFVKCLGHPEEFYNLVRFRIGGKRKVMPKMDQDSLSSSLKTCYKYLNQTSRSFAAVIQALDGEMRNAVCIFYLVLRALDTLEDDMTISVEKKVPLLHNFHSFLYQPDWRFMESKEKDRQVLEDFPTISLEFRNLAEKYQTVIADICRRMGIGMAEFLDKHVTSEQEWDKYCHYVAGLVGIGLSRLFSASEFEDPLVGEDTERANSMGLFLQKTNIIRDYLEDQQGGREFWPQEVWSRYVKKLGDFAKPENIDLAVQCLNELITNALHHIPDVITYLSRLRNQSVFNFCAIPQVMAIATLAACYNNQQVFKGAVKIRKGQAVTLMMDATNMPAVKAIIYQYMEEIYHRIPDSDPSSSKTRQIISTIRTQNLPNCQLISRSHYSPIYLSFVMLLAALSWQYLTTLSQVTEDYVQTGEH
Sequence of UniProt Q9H6S3 (Q9H6S3 whole entry, looked up): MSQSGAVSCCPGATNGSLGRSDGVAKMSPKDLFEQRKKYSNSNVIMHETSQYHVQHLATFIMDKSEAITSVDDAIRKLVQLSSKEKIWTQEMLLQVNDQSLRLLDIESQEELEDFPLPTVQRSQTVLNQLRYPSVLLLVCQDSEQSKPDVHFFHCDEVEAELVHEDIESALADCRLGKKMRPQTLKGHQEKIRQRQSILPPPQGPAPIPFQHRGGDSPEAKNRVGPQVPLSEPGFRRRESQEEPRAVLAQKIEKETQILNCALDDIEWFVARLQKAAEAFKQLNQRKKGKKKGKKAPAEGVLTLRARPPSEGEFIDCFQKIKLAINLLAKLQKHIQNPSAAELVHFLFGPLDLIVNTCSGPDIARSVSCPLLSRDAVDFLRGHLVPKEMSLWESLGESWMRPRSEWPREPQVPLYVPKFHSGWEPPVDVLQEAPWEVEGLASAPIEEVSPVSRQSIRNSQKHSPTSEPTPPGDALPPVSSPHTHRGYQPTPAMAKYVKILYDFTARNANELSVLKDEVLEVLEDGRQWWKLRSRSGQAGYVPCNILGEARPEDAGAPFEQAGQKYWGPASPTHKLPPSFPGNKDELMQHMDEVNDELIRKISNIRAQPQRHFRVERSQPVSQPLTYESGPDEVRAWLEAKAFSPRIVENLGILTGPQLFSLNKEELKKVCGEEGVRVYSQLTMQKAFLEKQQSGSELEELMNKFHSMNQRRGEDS
Sequence of UniProt O95718 (O95718 whole entry, looked up): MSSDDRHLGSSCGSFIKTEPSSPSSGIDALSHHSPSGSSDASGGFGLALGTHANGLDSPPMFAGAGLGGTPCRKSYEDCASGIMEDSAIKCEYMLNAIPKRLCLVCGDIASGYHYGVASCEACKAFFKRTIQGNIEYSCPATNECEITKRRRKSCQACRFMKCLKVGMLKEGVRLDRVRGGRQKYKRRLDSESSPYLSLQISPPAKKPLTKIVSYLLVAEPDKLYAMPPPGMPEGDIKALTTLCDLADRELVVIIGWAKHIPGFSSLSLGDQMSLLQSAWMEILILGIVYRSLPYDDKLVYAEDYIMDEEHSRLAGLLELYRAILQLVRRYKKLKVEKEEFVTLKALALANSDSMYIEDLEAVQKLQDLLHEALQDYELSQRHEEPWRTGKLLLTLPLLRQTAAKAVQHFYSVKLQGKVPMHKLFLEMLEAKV
Sequence of UniProt P60981 (P60981 whole entry, looked up): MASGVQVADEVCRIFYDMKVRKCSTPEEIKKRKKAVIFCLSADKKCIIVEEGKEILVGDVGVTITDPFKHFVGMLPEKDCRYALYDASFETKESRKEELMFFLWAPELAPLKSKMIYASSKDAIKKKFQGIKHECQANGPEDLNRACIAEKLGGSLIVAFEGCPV
Sequence of UniProt Q5HYJ3 (Q5HYJ3 whole entry, looked up): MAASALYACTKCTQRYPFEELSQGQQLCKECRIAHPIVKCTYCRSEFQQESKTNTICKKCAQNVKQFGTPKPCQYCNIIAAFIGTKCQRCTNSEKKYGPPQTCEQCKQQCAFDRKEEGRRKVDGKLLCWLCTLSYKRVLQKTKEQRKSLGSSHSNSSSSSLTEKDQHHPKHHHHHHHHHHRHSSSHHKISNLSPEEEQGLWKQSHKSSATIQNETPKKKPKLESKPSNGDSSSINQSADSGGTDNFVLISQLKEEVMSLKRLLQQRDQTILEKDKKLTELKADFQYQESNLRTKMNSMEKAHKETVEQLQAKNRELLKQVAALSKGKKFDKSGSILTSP
Sequence of UniProt Q96EK7 (Q96EK7 whole entry, looked up): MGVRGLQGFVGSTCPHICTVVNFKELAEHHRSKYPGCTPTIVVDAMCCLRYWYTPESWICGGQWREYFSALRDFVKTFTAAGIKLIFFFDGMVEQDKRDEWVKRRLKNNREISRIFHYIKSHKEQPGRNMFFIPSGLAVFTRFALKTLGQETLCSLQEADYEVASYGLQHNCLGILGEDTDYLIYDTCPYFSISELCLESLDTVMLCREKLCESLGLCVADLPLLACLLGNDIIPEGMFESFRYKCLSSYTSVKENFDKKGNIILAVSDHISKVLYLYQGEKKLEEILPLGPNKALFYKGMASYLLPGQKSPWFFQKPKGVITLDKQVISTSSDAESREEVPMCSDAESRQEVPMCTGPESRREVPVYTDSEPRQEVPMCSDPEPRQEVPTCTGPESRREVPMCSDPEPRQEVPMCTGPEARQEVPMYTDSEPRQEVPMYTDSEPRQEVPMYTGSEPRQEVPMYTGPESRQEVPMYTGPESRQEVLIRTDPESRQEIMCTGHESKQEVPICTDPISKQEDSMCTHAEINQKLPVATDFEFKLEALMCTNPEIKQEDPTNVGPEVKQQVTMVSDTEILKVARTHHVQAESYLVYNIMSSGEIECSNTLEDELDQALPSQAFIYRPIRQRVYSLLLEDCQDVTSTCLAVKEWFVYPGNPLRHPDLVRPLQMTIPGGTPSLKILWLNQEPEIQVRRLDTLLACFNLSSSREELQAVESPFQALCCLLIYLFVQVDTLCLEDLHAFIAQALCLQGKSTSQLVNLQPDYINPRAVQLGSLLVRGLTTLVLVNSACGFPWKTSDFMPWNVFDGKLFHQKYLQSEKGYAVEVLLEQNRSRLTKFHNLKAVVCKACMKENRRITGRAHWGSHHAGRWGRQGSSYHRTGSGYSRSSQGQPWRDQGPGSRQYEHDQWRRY
Sequence of UniProt P58012 (P58012 whole entry, looked up): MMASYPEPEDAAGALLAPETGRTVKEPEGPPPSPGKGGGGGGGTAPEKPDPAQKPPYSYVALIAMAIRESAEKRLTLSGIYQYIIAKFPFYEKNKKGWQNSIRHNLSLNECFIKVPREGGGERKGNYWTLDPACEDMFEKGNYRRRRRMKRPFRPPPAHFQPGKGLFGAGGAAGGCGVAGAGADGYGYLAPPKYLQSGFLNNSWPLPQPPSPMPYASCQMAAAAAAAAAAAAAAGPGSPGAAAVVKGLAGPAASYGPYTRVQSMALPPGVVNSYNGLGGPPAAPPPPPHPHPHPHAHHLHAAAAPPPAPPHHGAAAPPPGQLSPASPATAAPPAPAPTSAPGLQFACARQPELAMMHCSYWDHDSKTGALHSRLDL
Sequence of UniProt P02774 (P02774 whole entry, looked up): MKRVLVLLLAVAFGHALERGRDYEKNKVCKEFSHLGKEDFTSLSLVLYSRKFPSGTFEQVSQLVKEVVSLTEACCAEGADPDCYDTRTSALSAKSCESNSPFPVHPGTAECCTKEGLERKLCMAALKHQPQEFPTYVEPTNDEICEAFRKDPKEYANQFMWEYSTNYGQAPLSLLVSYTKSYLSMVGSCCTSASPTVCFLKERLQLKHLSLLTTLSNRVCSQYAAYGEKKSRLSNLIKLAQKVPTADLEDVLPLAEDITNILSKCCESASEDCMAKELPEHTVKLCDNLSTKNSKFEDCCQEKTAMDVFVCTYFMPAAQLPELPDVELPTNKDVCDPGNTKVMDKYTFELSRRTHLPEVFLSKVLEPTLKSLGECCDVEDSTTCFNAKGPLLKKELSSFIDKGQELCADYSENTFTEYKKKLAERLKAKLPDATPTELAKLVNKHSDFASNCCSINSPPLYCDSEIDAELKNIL

Row | Target | log2 fold change [1] | log2 fold change [2] | log2 fold change [3] | log2 fold change [4] | log2 fold change [5]
1 | GEMIN5 (UniProt Q8TEQ6) | -0.015 (inactive) | 0.025 (inactive) | 0.016 (inactive) | -0.002 (inactive) | 0.036 (inactive)
2 | ESRRB isoform 1 (UniProt O95718) | -0.147 (inactive) | 0.109 (inactive) | – | – | 0.321 (inactive)
3 | GART (UniProt C9JZG2) | -0.131 (inactive) | 0.086 (inactive) | – | – | -0.366 (inactive)
4 | EVI5L isoform 2 (UniProt Q96CN4) | – | – | – | – | 0.036 (inactive)
5 | FAT1 (UniProt Q14517) | – | – | – | – | -0.092 (inactive)
6 | EID1 (UniProt Q9Y6B2) | – | – | – | 0.024 (inactive) | -0.022 (inactive)
7 | FAM120B (UniProt Q96EK7) | 0.034 (inactive) | 0.059 (inactive) | -0.004 (inactive) | -0.016 (inactive) | 0.035 (inactive)
8 | FTSJ1 isoform 2 (UniProt Q9UET6) | – | – | -0.089 (inactive) | – | -0.234 (inactive)
9 | FAM111A (UniProt Q96PZ2) | – | – | -0.008 (inactive) | -0.097 (inactive) | –
10 | EIF2AK3 (UniProt Q9NZJ5) | – | – | – | 0.025 (inactive) | 0.041 (inactive)
11 | FASTKD5 (UniProt Q7L8L6) | -0.168 (inactive) | -0.056 (inactive) | -0.024 (inactive) | -0.002 (inactive) | 0.133 (inactive)
12 | FDFT1 (UniProt P37268) | -0.045 (inactive) | 0.268 (active) | 0 (inactive) | 0.107 (inactive) | -0.047 (inactive)
13 | EIF3I (UniProt Q5TFK1) | – | – | – | – | 0.059 (inactive)
14 | FAM76B (UniProt Q5HYJ3) | – | – | 0.066 (inactive) | 0.038 (inactive) | -0.099 (inactive)
15 | DYRK1A isoform 2 (UniProt Q13627) | -0.001 (inactive) | -0.028 (inactive) | – | – | -0.339 (inactive)
16 | FHOD1 (UniProt Q9Y613) | -0.041 (inactive) | 0.006 (inactive) | 0.043 (inactive) | 0.029 (inactive) | 0.027 (inactive)
17 | FOXL2 (UniProt P58012) | 0.135 (inactive) | 0.129 (inactive) | – | 0.166 (inactive) | –
18 | DSTN (UniProt P60981) | 0.043 (inactive) | -0.051 (inactive) | -0.016 (inactive) | 0.018 (inactive) | -0.06 (inactive)
19 | GC isoform 3 (UniProt P02774) | – | – | 0.007 (inactive) | -0.138 (inactive) | 0.107 (inactive)
20 | FOXJ2 (UniProt Q9P0K8) | 0.022 (inactive) | 0.06 (inactive) | – | 0.015 (inactive) | 0.039 (inactive)
21 | EHHADH (UniProt Q08426) | 0.035 (inactive) | -0.143 (inactive) | – | -0.086 (inactive) | 0.031 (inactive)
22 | FYN (UniProt P06241) | -0.323 (inactive) | -0.231 (inactive) | -0.052 (inactive) | 0.019 (inactive) | -0.112 (inactive)
23 | EPS8L2 (UniProt Q9H6S3) | 0.124 (inactive) | -0.09 (inactive) | – | 0.008 (inactive) | 0.037 (inactive)
24 | FAT2 (UniProt Q9NYQ8) | -0.009 (inactive) | 0.092 (inactive) | 0.104 (inactive) | – | -0.161 (inactive)
25 | EPB41 isoform 4 (UniProt P11171) | – | – | – | – | 0.106 (inactive)
